About 83,000 compounds went through this panel and 20% of them were active in at least one assay; those are over-represented in the sample as a whole.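 Assay: single dose, 48 h. Readout: percent growth (0 = no net growth; negative = cell death). Active: <10.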 A number with no mark means an inactive call. Calls of active or inactive are those of the source.
Experiments:
Experiment in all cases: NCI-60 one-dose screen, 48 h (100 = growth as untreated, 0 = no growth, -100 = all killed)
Conditions in all cases: 10 µM unless noted
[1] = system: SR leukemia
[2] = system: RPMI-8226 leukemia
[3] = system: OVCAR-8 ovarian
[4] = system: OVCAR-5 ovarian
[5] = system: OVCAR-4 ovarian
[6] = system: SK-OV-3 ovarian
[7] = system: IGROV1 ovarian
[8] = system: HS 578T breast
[9] = system: NCI/ADR-RES ovarian

SMILES	growth [1]	growth [2]	growth [3]	growth [4]	growth [5]	growth [6]	growth [7]	growth [8]	growth [9]
CC(C)Sc1nc(-c2ccccc2)c(C#N)c(N2CCOCC2)n1	78.9%	90.7%	69.3%	59.8%	2.36% (active)	86.8%	5.14% (active)	50%	71.1%
CCc1nnc(NC(=O)c2cc(-c3ccc(Cl)cc3Cl)oc2C)s1	96.5%	87.7%	90.3%	92.7%	48.4%	106%	87.8%	86%	88.7%
O=C(COc1ccc(/C=C2\C(=O)Nc3ccc(F)cc32)cc1)Nc1ccccc1	86.1%	103%	98.7%	95.8%	100%	96.9%	109%	105%	101%
COc1ccccc1/C=C/C(=O)c1nnn(-c2ccc(F)cc2)c1C	13.2%	20.9%	44.9%	89.5%	59.2%	95.8%	45.6%	78.3%	34.3%
COC(=O)[C@@H](Cc1c[nH]c2ccccc12)NC(=O)CCCCOc1cc(O)c2c(=O)cc(-c3ccccc3)oc2c1	72.3%	71.8%	87.5%	104%	80%	97.7%	87.5%	80.9%	80.9%
CCN(CC)c1ccc(/C=N/NC(=O)c2ccc(S(N)(=O)=O)cc2)c(O)c1	10.5%	38.3%	13.1%	50%	32.6%	32.2%	17.6%	54.3%	18%
CC(C)(C)OC(=O)NCc1ccc(CNc2c([N+](=O)[O-])cnc3ccccc23)cc1	37.1%	43.6%	63.4%	93.6%	54.8%	68%	76.5%	76.9%	38.2%
COc1cc(/C=C2/C(=O)Nc3ccc(Cl)cc32)ccc1OCc1ccc(Cl)cc1	41.9%	100%	91.2%	96.7%	20.3%	110%	77.3%	94.1%	88.3%
N#Cc1cccc(-c2cc(-c3ccc4c(c3)OCCO4)[nH]n2)c1	12.4%	18.3%	35.3%	71.8%	79.2%	54.3%	36.5%	40.1%	20%
CCc1cc2c(cc1Cl)nc1c(=O)[nH]c(=O)nc-1n2CCOCC(C)(C)C	35.8%	68.5%	72.2%	119%	52.5%	110%	60.3%	101%	79.2%
CC[C@]12CC(C(=O)OC)=C3Nc4ccccc4[C@@]34CCN(C14)[C@@H]1c3cc4c(cc3O[C@@H]1[C@H]2O)NC1=C(C(=O)OC)C[C@@]2(CC)C3N(CC[C@@]143)C[C@H]1O[C@H]12 (stereo partly specified)	6.59% (active)	-3% (active)	24.4%	38.6%	33.2%	27.9%	15.9%	12.2%	1.07% (active)
Clc1ccc2c(N/N=C/c3c[nH]c4ccccc34)ccnc2c1	2.13% (active)	-25% (active)	-68% (active)	-83.9% (active)	-61.2% (active)	-85.6% (active)	-87.2% (active)	-47% (active)	-71.8% (active)
O=C1[C@@H]2Cc3c([nH]c4ccccc34)[C@H](c3ccc(Br)cc3)N2C(=O)CN1C1CCN(Cc2c(Cl)cccc2Cl)CC1	91.7%	79.9%	94.6%	99.4%	86.2%	86.7%	84.7%	90.1%	90.9%
CCOC(=O)c1c(N)c(C#N)cn1Cc1ccc(Cl)cc1Cl	26.2%	83%	94.4%	85.5%	79.3%	101%	63.3%	73.4%	61.5%

— PubChem BioAssay (NCI)
